From PubChem BioAssay (EPA / NIEHS) come the findings set out here.

In assay [1] the target is Estrogen receptor (Homo sapiens) (UniProt P03372). The experiment in a line: OT_ER_ERaERa_1440: Odyssey Thera (OT) 24-hour HEK293T Protein-Complementation Assay for Estrogen Receptor-alpha/-alpha Homodimer (AID 2283349).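 Also: hits raise fluorescence above DMSO for agonists and antagonists alike.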 The method, boiled down: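 Readout is the rise in mean fluorescence from reporter fragment complementation when ERα LBD (aa 310-547) units dimerize in HEK293T cells. Measured 24 h after dosing and analysed as increase over DMSO control.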
Chain of Estrogen receptor (Homo sapiens) (P03372 whole entry, looked up, the tested form may be a part): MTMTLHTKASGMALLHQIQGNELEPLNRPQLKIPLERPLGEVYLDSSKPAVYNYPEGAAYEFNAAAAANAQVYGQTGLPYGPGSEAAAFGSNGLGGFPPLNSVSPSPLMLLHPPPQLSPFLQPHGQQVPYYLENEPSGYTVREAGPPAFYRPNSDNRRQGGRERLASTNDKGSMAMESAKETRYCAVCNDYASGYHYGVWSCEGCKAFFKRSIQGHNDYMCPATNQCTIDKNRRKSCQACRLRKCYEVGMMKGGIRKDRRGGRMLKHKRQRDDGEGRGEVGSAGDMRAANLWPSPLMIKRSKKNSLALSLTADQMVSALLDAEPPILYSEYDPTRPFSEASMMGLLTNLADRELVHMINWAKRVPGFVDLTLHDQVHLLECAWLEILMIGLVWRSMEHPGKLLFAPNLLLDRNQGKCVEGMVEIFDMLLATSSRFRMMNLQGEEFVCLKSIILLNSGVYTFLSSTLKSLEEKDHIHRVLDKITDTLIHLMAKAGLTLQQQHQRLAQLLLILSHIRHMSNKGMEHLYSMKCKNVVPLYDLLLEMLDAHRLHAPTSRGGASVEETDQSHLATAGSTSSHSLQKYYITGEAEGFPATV

Assay [2] has the same target. The experiment in a line: OT_ER_ERaERa_0480: Odyssey Thera (OT) 8-hour HEK293T Protein-Complementation Assay for Estrogen Receptor-alpha/-alpha Homodimer (AID 2283351).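 Also: rise in fluorescence from reassembled reporter fragments on ERα LBD homodimer in nucleus or whole cell.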 A digest of the protocol:
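Binding reporter in which dimerisation of ERα LBD (aa 310-547) fusions reconstitutes a fluorescent reporter in HEK293T cells. Compounds incubated 8 h; mean fluorescence intensity increase versus DMSO scored.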

The target of assay [3] is T1, Estrogen receptor (Homo sapiens) + Estrogen receptor beta (Homo sapiens) (UniProt P03372+Q92731). Briefly: OT_ER_ERaERb_0480: Odyssey Thera (OT) 8-hour HEK293T Protein-Complementation Assay for Estrogen Receptor-alpha/-beta Heterodimer (AID 2283352). The method, boiled down:
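Human HEK293T cells were treated for 8 hours and receptor heterodimerisation was detected through reconstitution of a fluorescent reporter split between ER-alpha and ER-beta ligand-binding domains. Activity was analysed as gain of signal against DMSO.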

Assay [4] has as its target T1, Estrogen receptor (Homo sapiens) + Estrogen receptor beta (Homo sapiens). The experiment in a line: OT_ER_ERaERb_1440: Odyssey Thera (OT) 24-hour HEK293T Protein-Complementation Assay for Estrogen Receptor-alpha/-beta Homodimer (AID 2283356).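 Also: heteromer of ER alpha and ER beta binding domains; hits raise reporter fluorescence and both agonists and antagonists give an increase.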 A digest of the protocol: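 24 h exposure; HEK293T PCA cells with ERα/ERβ LBD fragments; signal rise in nuclear or whole-cell fluorescence over vehicle.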

Assay [5] deals with Estrogen receptor beta (Homo sapiens) (UniProt Q92731). The experiment in a line: OT_ER_ERbERb_0480: Odyssey Thera (OT) 8-hour HEK293T Protein-Complementation Assay for Estrogen Receptor-beta/-beta Homodimer (AID 2283357).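 Also: active means signal gain over DMSO baseline.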 The method, boiled down: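 Readout: increase in mean fluorescence intensity (nucleus for agonists; nucleus plus cytoplasm for antagonists) relative to DMSO, from a reporter-fragment complementation of human ER-beta LBD homodimer in HEK293T cells dosed 8 hours.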
Chain of Estrogen receptor beta (Homo sapiens) (Q92731 whole entry, looked up, the tested form may be a part): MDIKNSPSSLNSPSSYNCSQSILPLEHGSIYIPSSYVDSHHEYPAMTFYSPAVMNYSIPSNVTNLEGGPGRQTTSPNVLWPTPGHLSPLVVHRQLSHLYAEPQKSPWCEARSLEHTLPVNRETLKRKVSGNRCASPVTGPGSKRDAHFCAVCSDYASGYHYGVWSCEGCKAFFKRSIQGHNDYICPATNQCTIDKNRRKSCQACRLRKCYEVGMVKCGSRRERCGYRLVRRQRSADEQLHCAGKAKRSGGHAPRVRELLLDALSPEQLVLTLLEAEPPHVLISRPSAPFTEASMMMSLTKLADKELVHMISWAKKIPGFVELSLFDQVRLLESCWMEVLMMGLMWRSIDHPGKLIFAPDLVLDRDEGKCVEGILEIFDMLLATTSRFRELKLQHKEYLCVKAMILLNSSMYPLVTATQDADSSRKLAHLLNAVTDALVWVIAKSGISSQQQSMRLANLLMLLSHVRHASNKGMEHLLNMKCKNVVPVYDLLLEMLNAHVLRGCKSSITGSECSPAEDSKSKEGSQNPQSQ

Assay [6] deals with Androgen Receptor/SRC-1 Co-activator, AR (gene 367) (UniProt P10275). Briefly: OT_AR_ARSRC1_0960: Odyssey Thera (OT) 16-hour HEK293T Protein-Complementation Assay for Androgen Receptor/SRC-1 Co-activator (AID 2283353).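 Also: actives raise the signal above DMSO so potency reflects increased AR and SRC-1 complex.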 The method, boiled down: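 Interaction of AR with SRC-1 was followed by YFP fragment complementation in HEK293T cells after 16 h of dosing. Gain of nuclear-over-cytoplasmic 488 nm fluorescence against DMSO controls defined activity.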
Chain of Androgen Receptor/SRC-1 Co-activator, AR (gene 367) (P10275 whole entry, looked up, the tested form may be a part): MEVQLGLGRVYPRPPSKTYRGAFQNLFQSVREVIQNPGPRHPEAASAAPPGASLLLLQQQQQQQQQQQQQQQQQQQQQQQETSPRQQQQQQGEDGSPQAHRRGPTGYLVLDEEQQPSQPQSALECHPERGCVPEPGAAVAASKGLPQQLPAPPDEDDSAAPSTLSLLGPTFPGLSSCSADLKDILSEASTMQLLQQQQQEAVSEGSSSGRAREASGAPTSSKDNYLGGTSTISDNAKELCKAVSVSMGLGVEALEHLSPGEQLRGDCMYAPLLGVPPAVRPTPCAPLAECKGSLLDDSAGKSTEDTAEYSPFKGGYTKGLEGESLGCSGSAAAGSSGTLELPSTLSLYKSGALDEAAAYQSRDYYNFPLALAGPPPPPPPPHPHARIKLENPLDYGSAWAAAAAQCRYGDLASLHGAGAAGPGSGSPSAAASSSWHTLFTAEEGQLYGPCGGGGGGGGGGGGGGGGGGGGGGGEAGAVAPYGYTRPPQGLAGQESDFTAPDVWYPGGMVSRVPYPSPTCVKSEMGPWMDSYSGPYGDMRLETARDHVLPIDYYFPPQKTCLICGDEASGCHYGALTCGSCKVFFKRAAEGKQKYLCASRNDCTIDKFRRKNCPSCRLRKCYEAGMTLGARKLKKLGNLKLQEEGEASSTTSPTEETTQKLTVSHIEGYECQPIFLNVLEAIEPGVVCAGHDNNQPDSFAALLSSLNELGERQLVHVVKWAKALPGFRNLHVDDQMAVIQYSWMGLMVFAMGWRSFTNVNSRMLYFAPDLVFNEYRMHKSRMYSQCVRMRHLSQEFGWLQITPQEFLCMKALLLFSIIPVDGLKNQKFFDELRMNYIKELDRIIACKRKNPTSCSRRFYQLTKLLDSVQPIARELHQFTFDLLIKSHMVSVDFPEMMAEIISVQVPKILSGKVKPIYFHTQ

For assay [7] the target is unchanged. The experiment in a line: OT_AR_ARSRC1_0480: Odyssey Thera (OT) 8-hour HEK293T Protein-Complementation Assay for Androgen Receptor/SRC-1 Co-activator (AID 2283354).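 Also: hits raise the complementation signal above DMSO so AC50 marks enhancers.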 A digest of the protocol:
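HEK293T cells stably expressing AR and SRC-1 fused to split Venus YFP fragments via (Gly4Ser)2 linkers were read 8 h after compound dosing. Complementation was imaged at 488 and 635nm, and nuclear/cytoplasmic fluorescence ratio (488nm) was taken over ≥400 cells; gain-of-signal versus DMSO.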

Assay [8] has as its target Bile acid receptor (Homo sapiens) (UniProt Q96RI1). Briefly: NVS_NR_hFXR_Antagonist: NovaScreen (NVS) Nuclear Receptor Binding Assay for human Farnesoid X Receptor Antagonism (FXR) (AID 2283350). The method, boiled down:
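Cell-free TR-FRET ligand-binding read-out on human FXR (NR1H4) in antagonist mode, measured 1 h after dosing. Primary screen in duplicate at 25 uM, actives retested in concentration series; signal loss scored versus DMSO.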

The target of assay [9] is Retinoic acid receptor alpha (Homo sapiens) (UniProt P10276). The experiment in a line: NVS_NR_hRAR_Antagonist: NovaScreen (NVS) Nuclear Receptor Binding Assay for human Retinoic Acid Alpha Receptor Antagonism (RAR) (AID 2283358). The method, boiled down: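 Cell-free TR-FRET binding assay on extracted receptor protein, run in antagonist mode; signal read 2 hours after chemical dosing. Loss of signal was fitted relative to DMSO baseline. Screened at 25 uM in duplicate, actives followed up in concentration series.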
Chain of Retinoic acid receptor alpha (Homo sapiens) (P10276 whole entry, looked up): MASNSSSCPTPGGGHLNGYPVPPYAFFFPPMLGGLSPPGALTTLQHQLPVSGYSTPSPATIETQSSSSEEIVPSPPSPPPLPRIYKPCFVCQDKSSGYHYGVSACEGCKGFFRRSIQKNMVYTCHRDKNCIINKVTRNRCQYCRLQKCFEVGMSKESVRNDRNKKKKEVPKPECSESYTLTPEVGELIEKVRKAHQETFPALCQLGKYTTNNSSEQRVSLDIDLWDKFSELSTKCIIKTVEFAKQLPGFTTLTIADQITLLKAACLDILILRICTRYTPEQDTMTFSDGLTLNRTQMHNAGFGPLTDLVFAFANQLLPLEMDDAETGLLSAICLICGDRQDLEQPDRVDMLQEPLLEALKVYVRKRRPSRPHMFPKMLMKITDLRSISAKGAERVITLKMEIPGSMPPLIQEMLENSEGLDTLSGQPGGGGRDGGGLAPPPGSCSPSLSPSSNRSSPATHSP

The target in assay [10] is rat Mineralocorticoid Receptor (MR), Nr3c2 (gene 25672) (UniProt P22199). Briefly: NVS_NR_rMR: NovaScreen (NVS) Nuclear Receptor Binding Assay for rat Mineralocorticoid Receptor (MR) (AID 2283355). A digest of the protocol:
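Cell-free radioligand binding to MR in adrenalectomized rat brain supernatant, scintillation counted 24 h after dosing. Loss of signal versus DMSO baseline marks displacement. Primary screen in duplicate at 25 uM; actives retested as concentration series.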

The structures appear in SMILES notation. Values joined by “and” are separate entries in the source; they are usually repeats but may differ in a detail not shown here. Equal values may be shown once. Records with an inconclusive call do not appear. A structure can be active in one record and inactive in another. Active and inactive are the calls of the source. The calls were made as follows: active = hit-call score of the fitted dose curve at least 0.9, where 1 is the maximum; inconclusive = response in the unintended direction; inactive = score below 0.9.

Chain of Bile acid receptor (Homo sapiens) (Q96RI1 whole entry, looked up): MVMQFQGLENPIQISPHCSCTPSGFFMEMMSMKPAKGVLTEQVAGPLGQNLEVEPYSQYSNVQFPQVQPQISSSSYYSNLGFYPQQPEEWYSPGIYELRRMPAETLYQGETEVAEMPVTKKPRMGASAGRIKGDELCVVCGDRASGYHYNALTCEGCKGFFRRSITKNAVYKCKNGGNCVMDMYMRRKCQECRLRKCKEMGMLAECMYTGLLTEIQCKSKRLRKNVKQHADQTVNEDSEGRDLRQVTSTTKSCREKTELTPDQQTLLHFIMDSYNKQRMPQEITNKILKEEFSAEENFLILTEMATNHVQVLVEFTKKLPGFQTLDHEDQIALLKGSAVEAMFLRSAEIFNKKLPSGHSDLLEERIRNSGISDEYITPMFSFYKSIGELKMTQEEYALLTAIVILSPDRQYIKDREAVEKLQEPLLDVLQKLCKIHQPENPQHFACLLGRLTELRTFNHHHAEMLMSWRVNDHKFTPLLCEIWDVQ
T1 sequence (P03372 whole entry, looked up, the tested form may be a part): as the sequence (P03372 whole entry, looked up, the tested form may be a part) above
T1 sequence (Q92731 whole entry, looked up, the tested form may be a part): as the sequence (Q92731 whole entry, looked up, the tested form may be a part) above
Chain of rat Mineralocorticoid Receptor (MR), Nr3c2 (gene 25672) (P22199 whole entry, looked up): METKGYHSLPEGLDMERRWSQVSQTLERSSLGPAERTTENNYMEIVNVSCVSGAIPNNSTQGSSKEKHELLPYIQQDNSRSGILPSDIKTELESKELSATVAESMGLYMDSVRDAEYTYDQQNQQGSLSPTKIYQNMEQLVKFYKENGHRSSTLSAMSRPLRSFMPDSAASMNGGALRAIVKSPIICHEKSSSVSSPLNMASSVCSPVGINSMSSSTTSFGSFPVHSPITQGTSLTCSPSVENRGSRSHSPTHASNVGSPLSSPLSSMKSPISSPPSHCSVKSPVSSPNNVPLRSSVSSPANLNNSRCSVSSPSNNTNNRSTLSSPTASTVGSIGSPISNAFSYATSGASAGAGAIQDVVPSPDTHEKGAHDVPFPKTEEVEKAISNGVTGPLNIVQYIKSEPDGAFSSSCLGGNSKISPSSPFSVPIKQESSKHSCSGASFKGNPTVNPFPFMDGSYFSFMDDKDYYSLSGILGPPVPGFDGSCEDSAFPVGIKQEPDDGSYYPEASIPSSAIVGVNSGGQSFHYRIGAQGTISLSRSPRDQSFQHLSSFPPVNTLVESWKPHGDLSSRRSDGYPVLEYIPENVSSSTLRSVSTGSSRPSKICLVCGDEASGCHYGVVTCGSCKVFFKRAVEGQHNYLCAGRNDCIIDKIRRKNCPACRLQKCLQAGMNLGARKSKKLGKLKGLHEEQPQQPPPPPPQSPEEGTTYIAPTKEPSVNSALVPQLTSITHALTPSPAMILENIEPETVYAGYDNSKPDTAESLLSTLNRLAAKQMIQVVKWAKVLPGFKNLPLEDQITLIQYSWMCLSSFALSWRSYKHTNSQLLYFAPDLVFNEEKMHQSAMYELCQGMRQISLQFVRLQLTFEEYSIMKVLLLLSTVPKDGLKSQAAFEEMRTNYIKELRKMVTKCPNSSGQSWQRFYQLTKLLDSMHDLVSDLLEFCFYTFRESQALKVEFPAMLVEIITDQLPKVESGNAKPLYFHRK

Regarding `C=C(C)C(=O)OCCC(F)(F)C(F)(F)C(F)(F)C(F)(F)C(F)(F)C(F)(F)F`, the outcome in assay [1], in assay [2], in [3], in assay [4] and in assay [5] was inactive.
Consider `Cc1cc(CCN2CCN(c3nsc4ccccc34)CC2)cc2c1NC(=O)CC2(C)C`, for which the result in [1], in assay [2], in assay [3], in [4] and in assay [5] was inactive. The AC50 in assay [6] was 12.6 µM (active); in assay [7] it was 15.4 µM (active).
`OC1CCC(C2CCCCC2)CC1` (centres undefined): the compound was called inactive in [1], in assay [2], in assay [3], in assay [4] and in [5]. The AC50 in assay [2] was 81.9 µM (active); in assay [3], 50 µM (active) and 34.5 µM (active) and 48.7 µM (active); in assay [4], 60.7 µM (active) and 64.1 µM (active) and 59.4 µM (active); in assay [5], 25.6 µM (active) and 31.9 µM (active) and 26.9 µM (active).
As to `CC(O)CO` (centres undefined), the call in assay [1], in [8] and in assay [2] was inactive.
As for `CC[C@H](C)[C@@H](C(=O)O)n1sc2ccccc2c1=O`, the compound was classed as inactive in [1], in [2], in [3], in assay [4] and in assay [5].
`COC(=O)CCCCC(=O)OC`: the compound was called inactive in assay [1] and in assay [2].
Take `CCCCCCCCC(=O)O`: the result in assay [1], in assay [2], in assay [3] and in [4] was inactive.
Regarding `CN1CCN(c2ccccc2/C=C2\SCCN(c3ccc(Cl)c(Cl)c3)C2=O)CC1`, the compound was called inactive in assay [1], in assay [8], in assay [2] and in [5].
As for `CC(O)C(=O)O` (centres undefined), the compound was classed as inactive in assay [1] and in assay [2].
As to `N#C[C@@H]1CC(F)(F)CN1C(=O)CNC1CC2CCC(C1)N2c1ncccn1` (some centres undefined), the compound was classed as inactive in assay [1], in [2], in [3], in [6], in [7] and in assay [4]. Moreover, the outcome in [5] and in [9] was inactive.
Take `CC(=O)CC(C)(C)O`: the outcome in assay [1], in assay [2], in [3], in [6], in [7] and in [4] was inactive. The compound was classed as inactive in assay [5].
With `C[C@@H]1C[C@H]2[C@@H]3CCC4=CC(=O)C=C[C@]4(C)[C@@]3(F)[C@@H](O)C[C@]2(C)[C@@]1(O)C(=O)COP(=O)(O)O`, the outcome in assay [1], in [2], in assay [3], in [4] and in assay [5] was inactive. Moreover, the AC50 in assay [10] was 8.69 nM (active) and 2.18 nM (active) and 33.9 nM (active).
On to `CC(=O)NC1(c2cccc(F)c2)CCN(CC[C@@]2(c3ccc(Cl)c(Cl)c3)CN(c3ccccc3)C(=O)CO2)CC1`, for which the compound was called inactive in assay [1] and in assay [2].
For `OCCC(F)(F)C(F)(F)C(F)(F)C(F)(F)C(F)(F)C(F)(F)C(F)(F)C(F)(F)F`, the compound was called inactive in [1], in [2], in assay [3], in [6], in assay [7] and in assay [4]. Further, the compound was called inactive in assay [5].
In the case of `O=C(O)c1ccccc1C(c1ccc(O)cc1)c1ccc(O)cc1`, the result in [1], in assay [2], in assay [3], in assay [6], in assay [7] and in assay [4] was inactive. In addition, the compound was called inactive in assay [5].
`CC(C)CCCCCCOC(=O)CCCCC(=O)OCCCCCCC(C)C`: the result in assay [1], in assay [8], in assay [2] and in assay [9] was inactive.
With `CCCCC(CC)COC(=O)CCCCC(=O)OCC(CC)CCCC` (centres undefined), the call in assay [1], in assay [8], in assay [2], in [3], in [4] and in [5] was inactive.
On to `CC(C)(C)c1cccc(C(C)(C)C)c1O`, for which the compound was called inactive in assay [1] and in assay [2].
On to `C#C[C@]1(O)CC[C@H]2[C@@H]3CCC4=CC(=O)CC[C@@H]4[C@H]3CC[C@@]21C`, for which the call in [1], in assay [2], in [3], in [4] and in assay [5] was inactive. The AC50 is 500 nM (active) in assay [10]; 25.7 µM (active) and 31.6 µM (active) and 17.8 µM (active) in assay [5].
With `CCCCOCCO`, the compound was classed as inactive in [1] and in assay [2].
In the case of `OC1CCCCC1`, the compound was classed as inactive in [1] and in [2].
As for `O=C1OC2(c3ccccc31)c1cc(Br)c(O)c(Br)c1Oc1c2cc(Br)c(O)c1Br`, the AC50 in assay [1] is 62.2 µM (active); in assay [2], 88.3 µM (active); in assay [3], 78.2 µM (active); in assay [4], 53.7 µM (active).
As for `O=C(OCCOCCOC(=O)c1ccccc1)c1ccccc1`, the outcome in [1], in assay [8] and in assay [2] was inactive.
Turning to `Cc1cc(C)c(O)c(C)c1`, the outcome in [1] and in assay [2] was inactive.
In the case of `O=[N+]([O-])c1ccc(O)cc1`, the outcome in [1] and in assay [2] was inactive.
Turning to `CC#C[C@]1(O)CC[C@H]2[C@@H]3CCC4=CC(=O)CCC4=C3[C@@H](c3ccc(N(C)C)cc3)C[C@@]21C`, the compound was classed as inactive in [1], in [8] and in [2]. In addition, the AC50 in assay [10] was 5210 nM (active).
With `OCCC(F)(F)C(F)(F)C(F)(F)C(F)(F)C(F)(F)C(F)(F)F`, the result in assay [1], in [2], in assay [3], in [4] and in assay [5] was inactive.
As for `CCC(C)(C)C1CCC(O)CC1` (centres undefined), the outcome in assay [1] was inactive. Besides, in [2], the AC50 is 59.3 µM (active) and the outcome was inactive.
For `Oc1cccc(O)c1`, the compound was classed as inactive in assay [1], in [2], in [3] and in assay [5]. The AC50 in assay [4] is 32.1 µM (active).
In the case of `CCCCCCCCCCCCc1ccccc1S(=O)(=O)O`, the result in assay [1], in assay [2], in [6], in assay [7], in [10] and in [4] was inactive. The outcome in assay [5] was inactive. Further, the results for the AC50 in assay [8] and in assay [9] were 12.2 µM (active) and 19 µM (active), respectively.
`c1ccc2cc3c(ccc4ccccc43)cc2c1`: the call in assay [1], in assay [8] and in assay [2] was inactive.
As to `Cc1ccc(S(=O)(=O)O)c(C)c1`, in [1], the AC50 is 56.2 µM (active) and the call was inactive. Besides, the outcome in assay [2] was inactive.
Take `CCCCCCCCCCCCCCCS(=O)(=O)Oc1ccccc1`: the compound was classed as inactive in [1], in [2], in assay [3], in assay [4] and in [5].
